Assays:
Test in all cases: DAPPL (digital affinity profiling via proximity ligation, sequencing); 10 mM Tris-HCl pH 7.5, 50 mM NaCl, 1 mM DTT, 4% glycerol, room temperature, 30 min; GST-TFs on glutathione beads, 16-mer random dsDNA library, 0.1% formaldehyde crosslink after washing; high values mean tight binding
[1] = target: T1, FEV (Homo sapiens, UniProt Q99581 1-238); details: protein: recombinant; tags: N-terminal GST; dsDNA, one strand shown
T1 sequence: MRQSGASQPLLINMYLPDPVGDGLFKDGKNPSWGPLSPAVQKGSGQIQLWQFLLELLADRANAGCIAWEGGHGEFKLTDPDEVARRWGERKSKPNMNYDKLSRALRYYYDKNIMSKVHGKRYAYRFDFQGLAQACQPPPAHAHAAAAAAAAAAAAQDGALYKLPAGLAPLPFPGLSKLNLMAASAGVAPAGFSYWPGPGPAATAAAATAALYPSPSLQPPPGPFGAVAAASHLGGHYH
How it was run: (§1)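 Pools of DNA-barcoded human transcription factors, expressed in yeast as GST fusions on glutathione beads and combined with a tag-only sample, were incubated with 200 nmole of a 16-mer random double-stranded DNA library. Incubation took 30 min at room temperature in Tris/NaCl/DTT/glycerol buffer and was followed by washing, 0.1% formaldehyde crosslinking, proximity ligation (BsaI/T4 ligase, 1 h, 37 °C), PCR amplification and sequencing on an Illumina NextSeq500. Binding signal is the ratio of a hexamer's read frequency for a factor to its frequency for the tag-only sample.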

[2] = target: ETV5 (Homo sapiens, UniProt P41161 1-510); details: protein: recombinant; tags: N-terminal GST; dsDNA, one strand shown
How it was run: as §1

[3] = target: HSF1 (Homo sapiens, UniProt Q00613 1-529); details: protein: recombinant; tags: N-terminal GST; chain copies: 3; dsDNA, one strand shown
How it was run: as §1

[4] = target: T2, SPIC (Homo sapiens, UniProt Q8N5J4 1-248); details: protein: recombinant; tags: N-terminal GST; dsDNA, one strand shown
T2 sequence: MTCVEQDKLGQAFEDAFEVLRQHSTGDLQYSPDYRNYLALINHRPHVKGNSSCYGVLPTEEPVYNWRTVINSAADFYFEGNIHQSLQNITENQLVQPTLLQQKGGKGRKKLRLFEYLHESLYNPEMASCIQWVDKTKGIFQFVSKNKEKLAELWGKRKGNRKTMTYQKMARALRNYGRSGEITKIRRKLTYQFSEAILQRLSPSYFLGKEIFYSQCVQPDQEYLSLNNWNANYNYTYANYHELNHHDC
How it was run: as §1

[5] = target: ELF4 (Homo sapiens, UniProt Q99607 1-663); details: protein: recombinant; tags: N-terminal GST; dsDNA, one strand shown
How it was run: as §1

[6] = target: T3, ELK4 (Homo sapiens, UniProt P28324-2 1-405); details: protein: recombinant; tags: N-terminal GST; dsDNA, one strand shown
T3 sequence: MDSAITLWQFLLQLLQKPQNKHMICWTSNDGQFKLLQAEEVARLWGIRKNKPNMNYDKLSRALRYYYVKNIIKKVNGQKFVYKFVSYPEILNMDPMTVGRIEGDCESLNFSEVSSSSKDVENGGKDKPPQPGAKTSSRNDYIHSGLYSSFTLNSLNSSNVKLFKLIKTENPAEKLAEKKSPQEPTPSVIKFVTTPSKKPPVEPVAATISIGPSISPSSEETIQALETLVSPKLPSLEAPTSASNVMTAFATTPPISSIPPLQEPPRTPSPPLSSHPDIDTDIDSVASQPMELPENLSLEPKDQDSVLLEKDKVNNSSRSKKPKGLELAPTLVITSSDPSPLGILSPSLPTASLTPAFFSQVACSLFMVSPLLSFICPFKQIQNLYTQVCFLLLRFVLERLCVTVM
How it was run: as §1

[7] = target: T4, ETV2 (Homo sapiens, UniProt O00321 1-342); details: protein: recombinant; tags: N-terminal GST; dsDNA, one strand shown
T4 sequence: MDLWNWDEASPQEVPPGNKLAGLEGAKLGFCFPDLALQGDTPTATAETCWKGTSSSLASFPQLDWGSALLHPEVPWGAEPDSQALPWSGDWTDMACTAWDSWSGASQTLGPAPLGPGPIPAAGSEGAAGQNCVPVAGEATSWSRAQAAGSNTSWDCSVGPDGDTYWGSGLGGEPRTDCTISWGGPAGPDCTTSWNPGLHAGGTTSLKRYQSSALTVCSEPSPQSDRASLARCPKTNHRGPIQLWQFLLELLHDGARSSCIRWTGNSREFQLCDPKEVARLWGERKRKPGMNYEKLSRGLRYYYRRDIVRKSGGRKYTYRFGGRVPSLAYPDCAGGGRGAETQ
How it was run: as §1

[8] = target: T5, ELF3 (Homo sapiens, UniProt P78545 1-371); details: protein: recombinant; tags: N-terminal GST; dsDNA, one strand shown
T5 sequence: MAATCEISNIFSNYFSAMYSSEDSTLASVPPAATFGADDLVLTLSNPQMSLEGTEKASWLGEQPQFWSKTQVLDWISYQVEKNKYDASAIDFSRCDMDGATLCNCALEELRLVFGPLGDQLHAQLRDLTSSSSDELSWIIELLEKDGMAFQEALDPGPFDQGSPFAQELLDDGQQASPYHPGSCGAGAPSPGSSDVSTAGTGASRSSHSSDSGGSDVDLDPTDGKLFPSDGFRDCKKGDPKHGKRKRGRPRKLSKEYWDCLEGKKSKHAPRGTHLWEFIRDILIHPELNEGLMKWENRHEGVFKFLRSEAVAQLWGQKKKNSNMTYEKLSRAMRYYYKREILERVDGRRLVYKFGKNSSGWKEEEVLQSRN
How it was run: as §1

[9] = target: CRX (Homo sapiens, UniProt O43186 1-299); details: protein: recombinant; tags: N-terminal GST; dsDNA, one strand shown
How it was run: as §1

[10] = target: ETV1 (Homo sapiens, UniProt P50549 1-477); details: protein: recombinant; tags: N-terminal GST; dsDNA, one strand shown
How it was run: as §1

[11] = target: T6, ERF (Homo sapiens, UniProt P50548 1-548); details: protein: recombinant; tags: N-terminal GST; dsDNA, one strand shown
T6 sequence: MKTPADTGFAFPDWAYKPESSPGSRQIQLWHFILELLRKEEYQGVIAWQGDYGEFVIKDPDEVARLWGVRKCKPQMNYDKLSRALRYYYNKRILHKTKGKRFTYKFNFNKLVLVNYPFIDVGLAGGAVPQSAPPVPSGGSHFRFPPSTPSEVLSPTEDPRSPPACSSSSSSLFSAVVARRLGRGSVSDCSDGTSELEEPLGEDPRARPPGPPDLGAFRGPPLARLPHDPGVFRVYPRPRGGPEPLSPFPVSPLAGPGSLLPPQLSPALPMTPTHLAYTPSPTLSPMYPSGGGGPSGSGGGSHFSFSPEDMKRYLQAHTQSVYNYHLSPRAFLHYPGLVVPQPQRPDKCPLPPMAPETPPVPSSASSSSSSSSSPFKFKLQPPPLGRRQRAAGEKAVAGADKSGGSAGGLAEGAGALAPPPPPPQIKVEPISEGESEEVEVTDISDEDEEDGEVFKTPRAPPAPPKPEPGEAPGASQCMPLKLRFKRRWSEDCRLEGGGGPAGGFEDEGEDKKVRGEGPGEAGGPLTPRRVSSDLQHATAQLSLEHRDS
How it was run: as §1

[12] = target: T7, ETV3L (Homo sapiens, UniProt Q6ZN32 1-361); details: protein: recombinant; tags: N-terminal GST; dsDNA, one strand shown
T7 sequence: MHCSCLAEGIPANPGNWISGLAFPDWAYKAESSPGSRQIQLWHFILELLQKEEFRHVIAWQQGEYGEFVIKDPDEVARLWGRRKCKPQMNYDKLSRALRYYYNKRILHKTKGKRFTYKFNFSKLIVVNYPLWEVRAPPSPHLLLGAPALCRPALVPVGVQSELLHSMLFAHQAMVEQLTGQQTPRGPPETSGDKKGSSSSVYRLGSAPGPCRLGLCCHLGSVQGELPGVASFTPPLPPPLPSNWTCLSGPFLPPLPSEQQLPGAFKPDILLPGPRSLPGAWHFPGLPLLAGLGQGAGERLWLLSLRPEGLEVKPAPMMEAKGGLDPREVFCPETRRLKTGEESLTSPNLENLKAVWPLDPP
How it was run: as §1

[13] = target: T8, ETS2 (Homo sapiens, UniProt P15036 1-469); details: protein: recombinant; tags: N-terminal GST; dsDNA, one strand shown
T8 sequence: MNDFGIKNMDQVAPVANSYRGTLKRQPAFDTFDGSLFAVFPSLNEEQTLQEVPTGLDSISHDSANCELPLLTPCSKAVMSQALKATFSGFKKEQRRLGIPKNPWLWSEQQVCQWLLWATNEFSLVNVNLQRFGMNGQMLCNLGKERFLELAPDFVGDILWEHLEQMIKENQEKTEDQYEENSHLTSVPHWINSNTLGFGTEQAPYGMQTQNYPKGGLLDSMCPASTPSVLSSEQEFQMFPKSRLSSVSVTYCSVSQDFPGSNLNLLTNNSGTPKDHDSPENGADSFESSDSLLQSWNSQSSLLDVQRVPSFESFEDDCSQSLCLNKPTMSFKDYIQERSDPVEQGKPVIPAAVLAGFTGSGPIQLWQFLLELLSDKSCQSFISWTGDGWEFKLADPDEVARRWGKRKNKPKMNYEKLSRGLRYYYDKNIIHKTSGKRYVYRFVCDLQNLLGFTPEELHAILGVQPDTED
How it was run: as §1

[14] = target: T9, SPDEF (Homo sapiens, UniProt O95238 1-335); details: protein: recombinant; tags: N-terminal GST; dsDNA, one strand shown
T9 sequence: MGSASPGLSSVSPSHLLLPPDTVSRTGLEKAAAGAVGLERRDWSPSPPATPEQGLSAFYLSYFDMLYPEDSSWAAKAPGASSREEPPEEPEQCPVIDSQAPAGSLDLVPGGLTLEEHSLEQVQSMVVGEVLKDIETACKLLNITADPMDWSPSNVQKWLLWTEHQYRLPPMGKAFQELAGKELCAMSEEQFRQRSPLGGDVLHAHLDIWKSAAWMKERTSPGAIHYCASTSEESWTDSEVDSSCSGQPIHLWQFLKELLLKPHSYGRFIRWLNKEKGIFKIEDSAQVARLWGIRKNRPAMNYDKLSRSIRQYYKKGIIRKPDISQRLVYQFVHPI
How it was run: as §1

[15] = target: T10, ETV7 (Homo sapiens, UniProt Q9Y603 1-341); details: protein: recombinant; tags: N-terminal GST; dsDNA, one strand shown
T10 sequence: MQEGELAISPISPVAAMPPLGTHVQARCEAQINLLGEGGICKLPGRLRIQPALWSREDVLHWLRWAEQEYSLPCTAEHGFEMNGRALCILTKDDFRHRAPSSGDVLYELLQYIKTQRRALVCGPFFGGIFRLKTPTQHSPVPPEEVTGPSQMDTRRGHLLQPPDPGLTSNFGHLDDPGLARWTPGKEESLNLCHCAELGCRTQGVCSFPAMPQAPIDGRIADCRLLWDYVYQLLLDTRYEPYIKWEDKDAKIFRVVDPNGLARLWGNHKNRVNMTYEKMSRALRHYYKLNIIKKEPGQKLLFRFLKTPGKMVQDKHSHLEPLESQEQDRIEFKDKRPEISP
How it was run: as §1

[16] = target: T11, ELF5 (Homo sapiens, UniProt Q9UKW6-2 1-255); details: protein: recombinant; tags: N-terminal GST; dsDNA, one strand shown
T11 sequence: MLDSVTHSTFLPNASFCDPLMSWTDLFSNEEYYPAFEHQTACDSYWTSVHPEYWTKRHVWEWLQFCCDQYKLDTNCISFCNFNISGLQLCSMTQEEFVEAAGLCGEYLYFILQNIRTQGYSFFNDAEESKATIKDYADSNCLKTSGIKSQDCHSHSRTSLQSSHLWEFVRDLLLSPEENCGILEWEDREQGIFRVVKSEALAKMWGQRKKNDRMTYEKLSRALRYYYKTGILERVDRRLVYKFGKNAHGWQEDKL
How it was run: as §1

[17] = target: T12, ETV3 (Homo sapiens, UniProt P41162-2 1-143); details: protein: recombinant; tags: N-terminal GST; dsDNA, one strand shown
T12 sequence: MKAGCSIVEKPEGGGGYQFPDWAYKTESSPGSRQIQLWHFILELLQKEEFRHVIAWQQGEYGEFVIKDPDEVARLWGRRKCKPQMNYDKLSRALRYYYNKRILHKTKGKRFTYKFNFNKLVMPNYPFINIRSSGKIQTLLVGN
How it was run: as §1

[18] = target: ETV6 (Homo sapiens, UniProt P41212 1-452); details: protein: recombinant; tags: N-terminal GST; dsDNA, one strand shown
How it was run: as §1

HSF1, sequence (Q00613 whole entry): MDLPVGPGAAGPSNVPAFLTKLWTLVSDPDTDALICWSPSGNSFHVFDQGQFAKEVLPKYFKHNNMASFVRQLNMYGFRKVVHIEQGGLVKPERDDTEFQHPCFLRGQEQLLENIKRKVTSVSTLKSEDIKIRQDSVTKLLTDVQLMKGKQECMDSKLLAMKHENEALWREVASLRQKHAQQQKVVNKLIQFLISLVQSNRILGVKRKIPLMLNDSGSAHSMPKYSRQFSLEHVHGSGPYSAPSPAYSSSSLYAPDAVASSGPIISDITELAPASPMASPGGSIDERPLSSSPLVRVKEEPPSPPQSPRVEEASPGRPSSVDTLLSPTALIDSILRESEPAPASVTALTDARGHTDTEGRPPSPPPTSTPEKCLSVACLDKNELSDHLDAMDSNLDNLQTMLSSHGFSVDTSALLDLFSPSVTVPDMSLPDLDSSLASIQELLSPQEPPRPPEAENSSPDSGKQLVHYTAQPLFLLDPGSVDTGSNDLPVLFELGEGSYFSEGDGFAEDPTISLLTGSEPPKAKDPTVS
ELF4, sequence (Q99607 whole entry): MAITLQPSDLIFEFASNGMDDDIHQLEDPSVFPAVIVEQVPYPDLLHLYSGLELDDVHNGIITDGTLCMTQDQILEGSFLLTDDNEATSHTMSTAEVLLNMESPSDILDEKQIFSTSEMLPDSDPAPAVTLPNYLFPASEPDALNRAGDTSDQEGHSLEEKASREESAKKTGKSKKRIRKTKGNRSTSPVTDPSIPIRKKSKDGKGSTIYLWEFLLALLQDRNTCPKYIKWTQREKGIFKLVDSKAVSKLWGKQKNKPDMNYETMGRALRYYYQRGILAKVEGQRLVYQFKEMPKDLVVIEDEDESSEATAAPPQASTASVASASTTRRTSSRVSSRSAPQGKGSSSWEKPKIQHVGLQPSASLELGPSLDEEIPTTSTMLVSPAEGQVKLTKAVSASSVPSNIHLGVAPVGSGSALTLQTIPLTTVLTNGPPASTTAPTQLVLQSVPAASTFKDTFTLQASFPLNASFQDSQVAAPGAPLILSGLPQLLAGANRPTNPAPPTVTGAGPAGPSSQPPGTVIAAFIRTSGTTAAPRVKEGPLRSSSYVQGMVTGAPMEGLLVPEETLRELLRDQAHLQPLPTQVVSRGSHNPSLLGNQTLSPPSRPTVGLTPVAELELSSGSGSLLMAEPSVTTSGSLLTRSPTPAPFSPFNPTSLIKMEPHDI
ETV1, sequence (P50549 whole entry): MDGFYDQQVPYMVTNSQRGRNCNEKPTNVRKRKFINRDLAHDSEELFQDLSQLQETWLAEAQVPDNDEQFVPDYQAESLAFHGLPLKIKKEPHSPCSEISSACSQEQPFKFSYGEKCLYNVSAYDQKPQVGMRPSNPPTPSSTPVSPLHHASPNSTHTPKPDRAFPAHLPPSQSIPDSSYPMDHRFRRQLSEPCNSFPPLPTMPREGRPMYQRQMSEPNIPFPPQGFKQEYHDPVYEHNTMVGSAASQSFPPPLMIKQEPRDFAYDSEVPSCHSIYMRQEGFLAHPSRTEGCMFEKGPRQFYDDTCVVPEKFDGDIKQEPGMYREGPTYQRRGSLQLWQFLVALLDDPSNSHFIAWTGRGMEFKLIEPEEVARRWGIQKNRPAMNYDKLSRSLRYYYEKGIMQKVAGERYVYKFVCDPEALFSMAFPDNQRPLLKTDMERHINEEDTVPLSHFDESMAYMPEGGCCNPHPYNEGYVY
ETV5, sequence (P41161 whole entry): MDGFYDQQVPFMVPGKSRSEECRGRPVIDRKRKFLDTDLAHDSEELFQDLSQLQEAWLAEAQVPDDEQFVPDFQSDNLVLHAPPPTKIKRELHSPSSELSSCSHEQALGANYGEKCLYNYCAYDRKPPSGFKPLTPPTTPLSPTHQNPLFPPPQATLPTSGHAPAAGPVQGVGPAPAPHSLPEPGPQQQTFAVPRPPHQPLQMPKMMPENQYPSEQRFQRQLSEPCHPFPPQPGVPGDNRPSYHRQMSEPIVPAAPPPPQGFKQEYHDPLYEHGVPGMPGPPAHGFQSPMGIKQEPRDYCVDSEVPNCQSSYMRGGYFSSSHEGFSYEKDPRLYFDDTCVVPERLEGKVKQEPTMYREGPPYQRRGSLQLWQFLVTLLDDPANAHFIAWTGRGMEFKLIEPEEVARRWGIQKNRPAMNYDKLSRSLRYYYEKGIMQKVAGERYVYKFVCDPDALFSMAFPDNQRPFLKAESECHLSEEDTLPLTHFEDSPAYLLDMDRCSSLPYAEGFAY
ETV6, sequence (P41212 whole entry): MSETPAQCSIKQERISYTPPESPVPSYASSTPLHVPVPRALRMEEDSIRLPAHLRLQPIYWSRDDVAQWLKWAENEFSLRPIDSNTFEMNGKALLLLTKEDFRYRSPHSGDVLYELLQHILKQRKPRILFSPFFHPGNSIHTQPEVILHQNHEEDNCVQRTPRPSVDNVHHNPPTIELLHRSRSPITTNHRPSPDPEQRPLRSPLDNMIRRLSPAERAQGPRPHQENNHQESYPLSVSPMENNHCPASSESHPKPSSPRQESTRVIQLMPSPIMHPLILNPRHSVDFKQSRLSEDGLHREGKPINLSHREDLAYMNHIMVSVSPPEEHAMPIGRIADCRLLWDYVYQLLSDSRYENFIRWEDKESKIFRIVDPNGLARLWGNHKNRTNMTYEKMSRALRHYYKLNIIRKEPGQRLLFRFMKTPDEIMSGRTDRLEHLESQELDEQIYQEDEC
CRX, sequence (O43186 whole entry): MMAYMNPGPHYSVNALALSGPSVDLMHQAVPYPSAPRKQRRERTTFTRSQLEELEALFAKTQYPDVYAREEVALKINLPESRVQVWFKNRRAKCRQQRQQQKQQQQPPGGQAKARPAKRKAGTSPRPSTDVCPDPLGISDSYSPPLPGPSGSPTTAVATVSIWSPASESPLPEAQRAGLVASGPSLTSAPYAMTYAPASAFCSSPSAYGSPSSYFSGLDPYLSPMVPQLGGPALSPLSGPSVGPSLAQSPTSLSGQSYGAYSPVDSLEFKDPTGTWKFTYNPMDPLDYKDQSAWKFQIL

## ACTACG
[1]
  binding signal: 1.34 fold enrichment (6-mer frequency, TF over GST control)
[2]
  binding signal: 1.27 fold enrichment (6-mer frequency, TF over GST control)
[3]
  binding signal: 1.09 fold enrichment (6-mer frequency, TF over GST control)
[4]
  binding signal: 1.12 fold enrichment (6-mer frequency, TF over GST control)
[5]
  binding signal: 1.26 fold enrichment (6-mer frequency, TF over GST control)
[6]
  binding signal: 1.32 fold enrichment (6-mer frequency, TF over GST control)
[7]
  binding signal: 1.33 fold enrichment (6-mer frequency, TF over GST control)
[8]
  binding signal: 1.28 fold enrichment (6-mer frequency, TF over GST control)
[9]
  binding signal: 1.08 fold enrichment (6-mer frequency, TF over GST control)
[10]
  binding signal: 1.25 fold enrichment (6-mer frequency, TF over GST control)
[11]
  binding signal: 1.34 fold enrichment (6-mer frequency, TF over GST control)
[12]
  binding signal: 1.31 fold enrichment (6-mer frequency, TF over GST control)
[13]
  binding signal: 1.26 fold enrichment (6-mer frequency, TF over GST control)
[14]
  binding signal: 1.27 fold enrichment (6-mer frequency, TF over GST control)
[15]
  binding signal: 1.4 fold enrichment (6-mer frequency, TF over GST control)
[16]
  binding signal: 1.33 fold enrichment (6-mer frequency, TF over GST control)
[17]
  binding signal: 1.35 fold enrichment (6-mer frequency, TF over GST control)
[18]
  binding signal: 1.32 fold enrichment (6-mer frequency, TF over GST control)
